PKA-R1A act: activators of PKA-R1A holoenzyme, primary screen, biochemical, fluorescence polarization, Cy5-IP20, bovine R1A, mouse PKAc; PKA-R1A dissociation; scaled: DMSO 0%, 113 µM cGMP 100%; cAMP-dependent protein kinase type I-alpha regulatory subunit (Bos taurus) + …; activation, % at 11.4 µM; 340,000 compounds, 0.083% hits;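 active = percent activation above the mean of all tested compounds plus 3 SD, cut at about 19% in these data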;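 note: higher means more PKAc released from R1A so a rise in polarization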
Neddylation inh: inhibitors of cullin neddylation, primary screen, biochemical, TR-FRET, uHTS, NAE and Ubc12. NEDD8-conjugating enzyme Ubc12 (Homo sapiens) + NEDD8-activating enzyme E1 regulatory …. inhibition, % at 25 µM. 360,000 compounds, 0.58% hits. AID 651699, 2012; in the data active = inhibition above about 36%
Target sequence (P61081 whole entry, looked up): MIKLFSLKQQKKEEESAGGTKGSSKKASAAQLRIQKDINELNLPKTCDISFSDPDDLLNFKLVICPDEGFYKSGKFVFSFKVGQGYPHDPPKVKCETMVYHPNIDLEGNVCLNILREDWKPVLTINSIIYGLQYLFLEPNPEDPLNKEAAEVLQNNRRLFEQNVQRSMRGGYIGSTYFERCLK
Target sequence (Q13564 whole entry, looked up): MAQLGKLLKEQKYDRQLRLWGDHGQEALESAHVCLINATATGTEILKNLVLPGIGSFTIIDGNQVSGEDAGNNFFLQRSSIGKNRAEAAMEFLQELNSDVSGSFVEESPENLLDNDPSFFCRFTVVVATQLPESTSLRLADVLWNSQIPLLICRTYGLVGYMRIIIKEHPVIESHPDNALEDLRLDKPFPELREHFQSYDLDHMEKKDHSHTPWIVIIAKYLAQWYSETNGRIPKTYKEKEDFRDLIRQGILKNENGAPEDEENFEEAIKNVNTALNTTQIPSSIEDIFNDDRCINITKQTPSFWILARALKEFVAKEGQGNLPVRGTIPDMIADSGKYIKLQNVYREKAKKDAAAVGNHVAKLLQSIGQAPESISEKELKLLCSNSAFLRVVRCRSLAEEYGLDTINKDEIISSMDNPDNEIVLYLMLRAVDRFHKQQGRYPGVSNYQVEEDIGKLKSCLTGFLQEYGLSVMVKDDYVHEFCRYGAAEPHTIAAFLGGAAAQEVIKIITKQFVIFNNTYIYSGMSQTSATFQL
PKA-R2B activ: activators of PKA-R2B holoenzyme, primary screen, biochemical, fluorescence polarization, Cy5-IP20, human; cAMP-dependent protein kinase catalytic subunit beta (Homo sapiens) + cAMP-dependent …; PKA-R2B holoenzyme dissociation; R2B truncated from residue 108, S112A mutant; 0% DMSO only, 100% 113 µM cGMP; activation, % at 11.4 µM; 340,000 compounds, 0.079% hits; AID 504700, 2011;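 active = activation above a cutoff set at the mean over all compounds plus 3 SD, cut at about 18% in these data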;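 note: higher means more holoenzyme dissociation and a rise in polarization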
Rpn11 inh: Rpn11 (PSMD14) deubiquitinase inhibitors, primary screen, biochemical, fluorescence polarization, uHTS; 26S proteasome non-ATPase regulatory subunit 14 (Homo sapiens), O00487; human 26S proteasome, Ub4-pepOG fluorescence polarization; 20S core pre-blocked with epoxomicin; calls only at 20 µM; 360,000 compounds, 0.59% hits;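 active = inhibition at 20 µM, scaled to each plate's controls, above about 33%, limit read from the data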
R2B FP artifact: fluorescence polarization artefacts, biochemical, artefact control for PKA-R2B activator project | shares compounds with PKA-R2B activ | FP artifact counterscreen | activation, % at 11.4 µM | 270 compounds, 6% hits; in the data active = activation above about 20%;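 note: Cy5 labelled IP20 peptide probe with compound but no PKA protein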
PKA-R2B act conf: activators of PKA-R2B holoenzyme, confirmation, biochemical, fluorescence polarization, human; shares compounds with PKA-R2B activ; PKA-R2B complex, activation; activation, % at 11.4 µM; 270 compounds, 9% hits; in the data active = activation above about 19%
Active calls of the source: *. Sampled rows, rich in hits. Any-hit rate of the full collection: about 1.3%.

`COc1ccc(NC(=O)CCNC(=O)Cn2cnc3ccccc3c2=O)cc1OC` gave PKA-R1A act -1.5, Neddylation inh 5.7, PKA-R2B activ 21.1*, Rpn11 inh inactive, R2B FP artifact 2.4 and PKA-R2B act conf -3.0.
COc1ccc(C(=O)NC2(C(F)(F)F)N=C3SCCN3C2=O)cc1 (stereo not drawn) was read as PKA-R1A act -1.2, Neddylation inh 5.4, PKA-R2B activ 19.5*, Rpn11 inh inactive, R2B FP artifact 0.0 and PKA-R2B act conf -3.0.
Screening CCCN1C(=O)/C(=C\C=C2/Sc3ccccc3N2CCO)SC1=S returned PKA-R1A act -7.5, Neddylation inh -11.2, PKA-R2B activ -8.2 and Rpn11 inh inactive.
Screening COc1ccc(Nc2ncnc3c2c(C)c(C)n3CCCN(C)C)cc1 returned PKA-R1A act 1.3, Neddylation inh 19.1, PKA-R2B activ 6.1 and Rpn11 inh inactive.
For CCOC(=O)c1ccc(N(C(=O)CNC(=O)c2ccco2)C(C(=O)NCC2CCCO2)c2ccc(OC)c(OC)c2)cc1 (stereo not drawn) the results were PKA-R1A act 7.1, Neddylation inh -3.9, PKA-R2B activ 19.3*, Rpn11 inh inactive, R2B FP artifact 2.0 and PKA-R2B act conf -1.6.
`CCOc1ccc(CC2NCCc3cc(OCC)c(OCC)cc32)cc1OCC` (stereo not drawn) gave PKA-R1A act 7.8, Neddylation inh 15.7, PKA-R2B activ 19.8*, Rpn11 inh inactive, R2B FP artifact 2.4 and PKA-R2B act conf 4.5.
CCOC(=O)C1=C(c2ccccc2)NC(SCC(=O)Nc2ccccc2C)=C(C#N)C1c1ccco1 (stereo not drawn) was read as PKA-R1A act 2.1, Neddylation inh 21.4, PKA-R2B activ 18.6*, Rpn11 inh inactive, R2B FP artifact 4.3 and PKA-R2B act conf 0.8.
O=C(NC1CCCCC1)c1c(O)nc2sccn2c1=O was read as PKA-R1A act 4.4, Neddylation inh 15.1, PKA-R2B activ 19.7*, Rpn11 inh inactive, R2B FP artifact 7.8 and PKA-R2B act conf -0.1.
O=C1CCCC2=C1C(c1ccc(Br)cc1)c1c([nH]c(=S)[nH]c1=O)N2 (stereo not drawn) was read as PKA-R1A act -13.0, Neddylation inh -52.2, PKA-R2B activ -5.6 and Rpn11 inh inactive.
For COc1ccc(C2Cc3ccccc3C(=O)O2)cc1 (stereo not drawn) the results were PKA-R1A act 1.5, Neddylation inh 2.4, PKA-R2B activ -2.8 and Rpn11 inh inactive.
For CC(=O)NC12CC3CC(C1)CC(C(=O)N1CCN(c4ncccn4)CC1)(C3)C2 the results were PKA-R1A act 3.8, Neddylation inh 18.9, PKA-R2B activ 5.2 and Rpn11 inh inactive.
For c1ccc(C[n+]2cccc3c4ccccc4ccc32)cc1 the results were PKA-R1A act 4.0, Neddylation inh 59.9*, PKA-R2B activ -4.2 and Rpn11 inh inactive.
CN(CCO)c1nc(N)c(C#N)c(CC#N)c1C#N was read as PKA-R1A act 2.6, Neddylation inh 8.4, PKA-R2B activ -1.2 and Rpn11 inh inactive.
O=C(NN1C(=O)/C(=C/c2cccs2)SC1=S)c1ccccc1 was read as PKA-R1A act 6.0, Neddylation inh -20.1, PKA-R2B activ -2.3 and Rpn11 inh inactive.
`CC(C)COC(=O)Cc1c(O)c2ccccc2[nH]c1=O` gave PKA-R1A act 15.4, Neddylation inh 24.8, PKA-R2B activ 21.2*, Rpn11 inh inactive, R2B FP artifact 3.6 and PKA-R2B act conf 1.9.
Screening Cc1cc(C(=O)NC2CCCN(Cc3ccc(Cl)cc3)C2)c(C)o1 (stereo not drawn) returned PKA-R1A act 3.5, Neddylation inh 9.9, PKA-R2B activ 20.1*, Rpn11 inh inactive, R2B FP artifact 2.0 and PKA-R2B act conf 0.0.
For CCn1c(Sc2ccc([N+](=O)[O-])cn2)nnc1-c1ccco1 the results were PKA-R1A act -11.0, Neddylation inh 1.0, PKA-R2B activ -0.3 and Rpn11 inh inactive.
Screening CCOC(=O)N1CCC(Nc2c(NCCCN(C)Cc3ccccc3)c(=O)c2=O)CC1 returned PKA-R1A act 10.0, Neddylation inh 3.2, PKA-R2B activ 20.1*, Rpn11 inh inactive, R2B FP artifact 0.4 and PKA-R2B act conf 1.9.
CN1CCN(C(=O)CN(C2CCCCC2)S(=O)(=O)c2ccccc2)CC1 was read as PKA-R1A act -7.7, Neddylation inh -2.5, PKA-R2B activ 6.1 and Rpn11 inh inactive.
O=C(O)CCCN1C(=O)/C(=C/C=C/c2ccco2)SC1=S was read as PKA-R1A act -5.2, Neddylation inh 13.9 and PKA-R2B activ -4.7.
For O=C1COc2ccccc2N1Cc1ccc(Cl)cc1 the results were PKA-R1A act -0.4, Neddylation inh -0.4, PKA-R2B activ -8.4 and Rpn11 inh inactive.
Screening O=C(OCC(=O)N1CCN(C(=O)c2ccco2)CC1)c1cc(-c2ccco2)nc2ccccc12 returned PKA-R1A act -5.3, Neddylation inh 44.8*, PKA-R2B activ 5.8 and Rpn11 inh inactive.
`CCC(=O)N1CCc2cc(S(=O)(=O)N3CCN(c4ccccc4)CC3)ccc21` gave PKA-R1A act 2.2, Neddylation inh -0.1, PKA-R2B activ 3.1 and Rpn11 inh inactive.
CCOc1c(Br)cc(/C=C(\C#N)C(=O)NC2CC2)cc1OC was read as PKA-R1A act 1.0, Neddylation inh 4.0, PKA-R2B activ 19.1*, Rpn11 inh inactive, R2B FP artifact 4.1 and PKA-R2B act conf 2.0.
Screening Cn1c(NCCN2CCCC2)nc2cc(-c3ccsc3)sc2c1=O returned Neddylation inh -74.7 and Rpn11 inh inactive.
COc1ccc2cc(S(=O)(=O)NC3CC(C)(C)NC(C)(C)C3)ccc2c1 was read as PKA-R1A act 1.7, Neddylation inh 5.0, PKA-R2B activ 1.3 and Rpn11 inh inactive.
Screening COc1ccc(OC)c(C2=NS(=O)(=O)N(C)C(C(=O)Nc3ccc(F)cc3F)=C2)c1 returned PKA-R1A act -1.9, Neddylation inh -31.8, PKA-R2B activ -3.5 and Rpn11 inh inactive.
Screening CC(=O)NCC(=O)OC(C)C(=O)Nc1ccc(C(C)=O)cc1 (stereo not drawn) returned PKA-R1A act 0.0, Neddylation inh -6.8, PKA-R2B activ 19.5*, Rpn11 inh inactive, R2B FP artifact -3.4 and PKA-R2B act conf 2.4.
For O=C(CN(c1ccccc1)S(=O)(=O)c1ccc(F)cc1)NCc1cccs1 the results were PKA-R1A act 13.4, Neddylation inh -13.0, PKA-R2B activ 4.0 and Rpn11 inh inactive.

High-throughput results deposited in PubChem BioAssay by several laboratories.
